Sampled rows, rich in hits. Any-hit rate of the full collection: about 2.8%.
PAFAH1B3 inh: blocks human PAF acetylhydrolase 1B catalytic subunit 3. inhibition, % at 3.39 µM. recombinant PAFAH1B3, FP-rhodamine probe, fluorescence polarization. 0.28% of 340,000 active. AID 492972. Q15102;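 active means inhibition above the screen-wide average of all tested compounds plus 3 SD, cut at about 25% in these data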;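 further: 0% = enzyme with DMSO only and 100% = wells lacking PAFAH1B3 protein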
Target sequence (Q15102 whole entry, looked up): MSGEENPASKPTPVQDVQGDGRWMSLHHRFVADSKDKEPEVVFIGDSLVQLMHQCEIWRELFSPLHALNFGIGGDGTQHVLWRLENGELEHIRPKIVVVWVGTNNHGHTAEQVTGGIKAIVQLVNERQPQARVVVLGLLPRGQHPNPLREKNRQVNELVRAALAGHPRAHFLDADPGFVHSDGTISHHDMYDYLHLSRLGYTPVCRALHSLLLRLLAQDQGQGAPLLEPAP
PAFAH1B2 FP inh: PAFAH1B2 (human) inhibition | 1.2% of 340,000 active | P68402 | recombinant PAFAH1B2, FP-rhodamine activity probe, fluorescence polarization | inhibition, % at 3.39 µM;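 active means inhibition above the mean of all tested compounds plus 3 SD, cut at about 24% in these data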;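 further: 0% = enzyme with DMSO and 100% = wells lacking PAFAH1B2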
PAFAH2 FP inh: PAFAH2 (human) inhibition. recombinant PAFAH2, FP-rhodamine activity probe, fluorescence polarization. inhibition, % at 3.39 µM. 0.99% of 340,000 active. AID 492956;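 active means inhibition above the mean over all tested compounds plus 3 SD, cut at about 30% in these data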;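 further: inhibitors block probe labeling of enzyme so polarization drops; 0% = enzyme with DMSO and 100% = wells lacking PAFAH2 protein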
pPAFAH inh: pPAFAH (human) enzyme inhibition; Q13093; recombinant pPAFAH, FP-rhodamine probe fluorescence polarization; inhibition, % at 3.39 µM; 1.5% of 330,000 active; AID 463082;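 active means inhibition above the mean inhibition across the screen plus 3 SD, cut at about 25% in these data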;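 further: inhibitors block binding of the rhodamine activity-based probe so polarization drops; 0% = enzyme with DMSO and 100% = wells lacking pPAFAH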
Fam108B inh: counter-screen for RBBP9 inhibitors: inhibitors of mouse Fam108B; 0.33% of 300,000 active; AID 1947; recombinant Fam108B, FP-Rh probe fluorescence polarization; inhibition, % at 9.51 µM;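 active means inhibition above the screen mean inhibition plus 3 SD, computed separately per campaign, cut at about 18% in these data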;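 further: inhibitors lower polarization as less probe binds the enzyme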
PME-1 primary: PME-1 (human) inhibition | Q9Y570 | recombinant PME-1, FP-Rh probe fluorescence polarization | inhibition, % at 5.9 µM | 0.53% of 320,000 active;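 active means inhibition above the campaign mean of all compounds plus 3 SD, cut at about 26% in these data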;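 further: competitive labeling of PME-1 active site by serine hydrolase directed probe; 0% = PME-1 with DMSO and 100% = wells lacking PME-1 enzyme; inhibitors block probe labeling so polarization falls and inhibition rises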
Target sequence (Q9Y570 whole entry, looked up): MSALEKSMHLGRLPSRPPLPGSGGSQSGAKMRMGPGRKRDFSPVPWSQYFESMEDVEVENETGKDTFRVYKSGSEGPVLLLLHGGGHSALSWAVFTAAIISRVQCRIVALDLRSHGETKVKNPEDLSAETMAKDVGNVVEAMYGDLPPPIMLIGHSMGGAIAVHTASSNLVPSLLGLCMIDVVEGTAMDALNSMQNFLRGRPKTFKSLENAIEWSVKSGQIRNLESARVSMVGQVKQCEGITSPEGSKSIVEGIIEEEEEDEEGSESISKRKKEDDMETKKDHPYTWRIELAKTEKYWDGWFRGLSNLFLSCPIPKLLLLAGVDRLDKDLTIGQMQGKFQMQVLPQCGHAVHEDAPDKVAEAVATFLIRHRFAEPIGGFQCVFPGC
PAFAH2 FP conf: confirmation of human PAFAH2 inhibitors; recombinant PAFAH2, FP-rhodamine activity probe, fluorescence polarization; 65% of 2,300 active; inhibition, % at 3.39 µM; AID 493030; shares compounds with PAFAH2 FP inh;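 active means mean inhibition over three repeats above a set limit taken from the earlier primary screen, cut at about 30% in these data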;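 further: inhibitor blocks binding of rhodamine activity probe so polarization falls; 0% = enzyme with DMSO and 100% = wells lacking PAFAH2 protein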
Starred values were filed as active, the others as inactive; . = no result given.

SMILES	PAFAH1B3 inh	PAFAH1B2 FP inh	PAFAH2 FP inh	pPAFAH inh	Fam108B inh	PME-1 primary	PAFAH2 FP conf
Nc1c(C(=O)CSc2nnc(Cc3ccccc3)o2)c(=O)[nH]c(=O)n1C1CC1	-6	-1	-1	0	.	3	.
O=C(COC(=O)CC1CCCC1)Nc1ccc(Cl)cn1	-6	1	50*	19	.	-1	38*
CC(=O)N(c1ccccc1C)C1CCCC1	4	8	-4	2	4	5	.
O=C(COC(=O)C12CC3CC(CC(C3)C1)C2)NC12CC3CC(CC(C3)C1)C2	1	14	90*	23	-3	-6	86*
O=C(Nc1ccc2c(c1)nc1n2CCN(Cc2ccccc2)C1)NC1CCCCC1	-5	3	-5	8	5	-6	.
COc1ccc(/C=C/C(=O)OCC(=O)NC2CCCC2)cc1	-1	-3	83*	8	.	5	86*
NS(=O)(=O)c1cc2c(cc1Cl)NC(CSCc1ccccc1)=NS2(=O)=O	-4	23	34*	-5	0	2	26
CCN1C(=O)N(C)C(N(O)C(=O)NC)C1(C)C (configuration not stated)	7	3	56*	-1	2	-1	-5
O=C(Nc1ccc(O)cc1)c1cc2n(n1)C(C(F)(F)F)CC(c1ccco1)N2 (configuration not stated)	-4	-4	-7	8	0	-1	.
Cc1ccc(C(=O)NNC(=O)c2ccc(Br)s2)cc1S(=O)(=O)N1CCOCC1	4	1	39*	5	.	-6	-4
CN(C)C(=S)Nc1ccc2ccccc2c1	1	-4	-2	1	-5	-5	.
Cc1nc2ccc(NS(=O)(=O)c3ccc(C)c(C)c3)cc2s1	0	2	-4	5	-1	-5	.
CCn1c(SCc2c(Cl)cccc2Cl)nnc1-c1nn(-c2ccccc2)ccc1=O	9	0	49*	5	-5	-2	26
Cc1cc(C)n(CC(C)Nc2nc3nonc3nc2N2CCCCC2)n1 (configuration not stated)	7	2	4	-4	-2	1	.
COc1ccc(C(=O)c2ccsc2N)cc1	9	11	30*	16	4	7	0
COCCN(CC1CCCN(C2Cc3ccccc3C2)C1)C(=O)CSC (configuration not stated)	1	2	37*	-2	-3	-3	23
O=C(COC(=O)c1cccs1)Nc1cc(S(=O)(=O)N2CCOCC2)ccc1Cl	-2	2	53*	1	-2	4	38*
CCOC(=O)C1=C(C)NC2=C(C(=O)CCC2)C1c1cccs1 (configuration not stated)	1	-1	3	4	6	6	.
CC(NS(=O)(=O)c1ccc(Br)cc1)C(N)=O (configuration not stated)	5	2	-1	4	2	-3	.
COc1ccc(S(=O)(=O)NCCOc2ccc(Cl)cc2)cc1	9	20	-1	-2	.	4	.
CCN(CC)CCOC(=O)c1ccc(NC(=O)c2ccc(Cl)c(S(=O)(=O)N3CCCCCC3)c2)cc1	2	0	-3	-2	-22	-19	.
CCc1ccc(N2C(=O)Cc3c2nc(N)c(C#N)c3N)cc1	4	9	0	11	0	7	.
Cc1c(N=C2NC(=O)/C(=C/c3ccc(O)cc3)S2)c(=O)n(-c2ccccc2)n1C	14	-1	6	7	3	7	.
Cc1ccsc1C(=O)OCC(=O)NCc1ccccc1	8	0	34*	8	.	.	23
COc1ccc(-c2cccc(NC(=O)c3ccc4c(c3)OCO4)c2)nn1	-1	-2	2	1	-3	-1	.
SMILES	PAFAH1B3 inh	PAFAH1B2 FP inh	PAFAH2 FP inh	pPAFAH inh	Fam108B inh	PME-1 primary	PAFAH2 FP conf
O=C(Nc1ncccc1O)c1ccc2c(c1)OCCO2	8	6	3	3	0	1	.
O=C(COC(=O)c1n[nH]c2ccccc12)NC1CCCCC1	3	-9	80*	-11	.	.	68*
O=C1OC(c2ccc3c(c2)OCO3)N(C(=O)c2ccc(Cl)c(Cl)c2)c2ccccc21 (configuration not stated)	0	5	48*	-11	-5	-14	47*
NS(=O)(=O)c1ccc(O)c(NC(=O)c2ccc([N+](=O)[O-])cc2)c1	4	-3	31*	6	-3	-2	29
CCOc1ccc(C(=O)OCC(=O)Nc2cccc(S(=O)(=O)N3CCCC3)c2)cc1	-3	-1	68*	9	.	4	57*
CN(C(=O)COC(=O)c1ccc2[nH]c3c(c2c1)CCCC3)C1CCS(=O)(=O)C1 (configuration not stated)	1	1	0	1	4	-5	.
CCCCn1c(N)c(N(CC(C)C)C(=O)c2ccco2)c(=O)[nH]c1=O	5	5	2	-2	2	1	.
Cc1ccsc1C(=O)NN=C1CCCCCC1	6	6	-3	3	0	0	.
O=C(COC(=O)C1=COCCO1)NC1CCCCC1	2	3	57*	2	-2	-5	55*
O=C(O/N=C1\CCS(=O)(=O)c2sccc21)c1ccccc1	6	-4	73*	3	7	-5	71*
COc1ccc(NS(=O)(=O)c2cc(NS(=O)(=O)c3cccs3)ccc2C)cc1	8	0	11	.	.	.	.
Cc1ccc(NS(=O)(=O)c2cc(C(=O)NCCCN(C)C)ccc2Cl)cc1Cl	4	-1	0	.	.	.	.
CCOC(=O)Oc1c(OC)cc(C(=O)O[C@@H]2C[C@@H]3CN4CCc5c([nH]c6cc(OC)ccc56)[C@H]4C[C@@H]3[C@H](C(=O)OC)[C@H]2OC)cc1OC	2	-7	8	0	8	1	.
COC(=O)c1ccc(CNC(=O)COC(=O)c2ccccc2-c2ccccc2)cc1	8	5	0	7	2	10	.
COc1ccc(-n2c(C)cc(C(=O)Cn3nnc4ccccc4c3=O)c2C)cc1	10	-5	73*	-1	-2	-13	-2
CCC(C)/C(C)=N/NC(=O)c1ccccc1OCCOc1ccccc1 (configuration not stated)	1	-2	3	-3	-2	-9	.
NC(N)=NN=C(c1ccc(F)cc1)c1ccc(C(F)(F)F)cc1	4	2	1	.	.	.	.
O=S(=O)(Nc1ncccn1)c1ccc(NC(=S)Nc2cccc(Cl)c2)cc1	.	.	.	-7	-1	-8	.
O=C(COC(=O)CC1CCCC1)Nc1cccc(F)c1	-1	-4	81*	21	.	0	81*
CN(C(=O)COC(=O)c1ccc2c(c1)OCO2)C1CCCCC1	9	9	67*	5	.	.	67*

From PubChem BioAssay
